From ChEMBL document CHEMBL2218924, “A broad activity screen in support of a chemogenomic map for kinase signalling research and drug discovery” (Biochem J, 2013) come the findings set out here.

The target of test [1] is Serine/threonine-protein kinase PAK 4 (Homo sapiens) (UniProt O96013). The following applies: at 1 µM.
Test [2] shares this target. The settings on record: at 10 µM.
Test [3] deals with Serine/threonine-protein kinase PAK 5 (Homo sapiens) (UniProt Q9P286). The following applies: at 1 µM.
The target is the same in test [4]. The settings on record: at 10 µM.
Test [5] addresses Serine/threonine-protein kinase PAK 6 (Homo sapiens) (UniProt Q9NQU5). The following applies: at 1 µM.
For test [6] the target is unchanged. The settings on record: at 10 µM.
Test [7] has as its target PAS domain-containing serine/threonine-protein kinase (Homo sapiens) (UniProt Q96RG2). The settings on record: at 10 µM.
For test [8], the target named is Activated CDC42 kinase 1 (Homo sapiens) (UniProt Q07912). The settings on record: at 1 µM.
Test [9] has the same target. The settings on record: at 10 µM.
The target of test [10] is ALK tyrosine kinase receptor (Homo sapiens) (UniProt Q9UM73). The settings on record: at 1 µM.
Chain of ALK tyrosine kinase receptor (Homo sapiens) (Q9UM73 19-1620 limits assumed): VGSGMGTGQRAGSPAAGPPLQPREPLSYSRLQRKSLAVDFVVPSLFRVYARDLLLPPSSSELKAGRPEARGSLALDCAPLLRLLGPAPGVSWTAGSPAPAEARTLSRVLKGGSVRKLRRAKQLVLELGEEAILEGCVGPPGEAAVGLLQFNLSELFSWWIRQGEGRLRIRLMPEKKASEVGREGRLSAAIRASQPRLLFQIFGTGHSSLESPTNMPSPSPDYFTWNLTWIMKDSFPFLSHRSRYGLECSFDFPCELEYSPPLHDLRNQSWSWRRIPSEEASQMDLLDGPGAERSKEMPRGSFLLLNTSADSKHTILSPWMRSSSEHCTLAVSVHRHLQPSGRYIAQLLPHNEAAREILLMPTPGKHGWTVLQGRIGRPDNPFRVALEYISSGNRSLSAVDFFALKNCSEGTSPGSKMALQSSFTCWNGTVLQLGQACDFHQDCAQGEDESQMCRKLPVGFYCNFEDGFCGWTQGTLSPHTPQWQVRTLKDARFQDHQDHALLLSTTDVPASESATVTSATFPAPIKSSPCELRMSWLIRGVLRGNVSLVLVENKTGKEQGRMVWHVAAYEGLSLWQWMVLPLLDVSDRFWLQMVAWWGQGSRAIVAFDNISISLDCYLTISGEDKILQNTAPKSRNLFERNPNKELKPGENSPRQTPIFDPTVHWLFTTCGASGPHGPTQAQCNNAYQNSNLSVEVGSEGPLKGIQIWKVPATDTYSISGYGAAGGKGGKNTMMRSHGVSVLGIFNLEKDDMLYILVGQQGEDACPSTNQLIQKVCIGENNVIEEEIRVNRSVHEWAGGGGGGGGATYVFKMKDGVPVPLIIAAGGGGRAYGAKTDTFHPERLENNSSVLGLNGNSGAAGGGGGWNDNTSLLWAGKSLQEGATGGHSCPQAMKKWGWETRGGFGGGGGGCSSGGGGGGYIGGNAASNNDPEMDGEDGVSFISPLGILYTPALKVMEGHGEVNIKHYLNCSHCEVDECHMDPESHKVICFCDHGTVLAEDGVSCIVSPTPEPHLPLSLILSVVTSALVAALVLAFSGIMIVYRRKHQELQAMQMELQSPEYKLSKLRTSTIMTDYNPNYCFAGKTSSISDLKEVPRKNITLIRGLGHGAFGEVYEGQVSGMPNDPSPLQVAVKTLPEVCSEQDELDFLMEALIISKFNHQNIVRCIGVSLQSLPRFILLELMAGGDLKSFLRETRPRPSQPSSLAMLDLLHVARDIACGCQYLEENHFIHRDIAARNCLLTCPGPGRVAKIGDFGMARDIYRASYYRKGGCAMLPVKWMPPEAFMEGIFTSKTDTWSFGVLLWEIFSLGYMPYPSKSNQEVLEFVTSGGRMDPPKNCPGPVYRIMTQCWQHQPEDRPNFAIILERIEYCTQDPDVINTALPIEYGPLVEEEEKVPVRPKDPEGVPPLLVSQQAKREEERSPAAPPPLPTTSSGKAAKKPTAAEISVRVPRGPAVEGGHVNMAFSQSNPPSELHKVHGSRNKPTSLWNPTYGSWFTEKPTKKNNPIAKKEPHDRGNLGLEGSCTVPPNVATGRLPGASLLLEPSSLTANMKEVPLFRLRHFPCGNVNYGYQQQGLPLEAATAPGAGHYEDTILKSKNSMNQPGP
The target of test [11] is T1, Activin receptor type-1B (Homo sapiens) (UniProt P36896).
T1 sequence (whole entry): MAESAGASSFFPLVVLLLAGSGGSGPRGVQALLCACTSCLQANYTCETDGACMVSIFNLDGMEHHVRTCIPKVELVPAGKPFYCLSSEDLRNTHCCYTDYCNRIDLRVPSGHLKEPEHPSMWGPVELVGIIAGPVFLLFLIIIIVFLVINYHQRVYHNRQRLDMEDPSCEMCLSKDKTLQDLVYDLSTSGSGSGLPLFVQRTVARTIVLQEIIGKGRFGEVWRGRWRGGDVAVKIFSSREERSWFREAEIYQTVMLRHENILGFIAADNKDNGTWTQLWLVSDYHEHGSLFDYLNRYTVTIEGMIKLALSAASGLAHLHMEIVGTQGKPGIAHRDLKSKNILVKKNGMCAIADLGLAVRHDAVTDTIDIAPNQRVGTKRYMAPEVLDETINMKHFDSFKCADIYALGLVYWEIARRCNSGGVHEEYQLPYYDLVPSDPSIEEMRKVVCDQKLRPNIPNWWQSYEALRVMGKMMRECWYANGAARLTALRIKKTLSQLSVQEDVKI
The following applies: at 1 µM.

The target of test [12] is T1, Activin receptor type-1B (Homo sapiens). The settings on record: at 10 µM.
In test [13] the target is T2, AMP-activated protein kinase (AMPK) alpha-1/beta-1/gamma-1 (Homo sapiens) (UniProt P54619+Q9Y478+Q13131). The following applies: at 1 µM.
T2 sequence (P54619 whole entry): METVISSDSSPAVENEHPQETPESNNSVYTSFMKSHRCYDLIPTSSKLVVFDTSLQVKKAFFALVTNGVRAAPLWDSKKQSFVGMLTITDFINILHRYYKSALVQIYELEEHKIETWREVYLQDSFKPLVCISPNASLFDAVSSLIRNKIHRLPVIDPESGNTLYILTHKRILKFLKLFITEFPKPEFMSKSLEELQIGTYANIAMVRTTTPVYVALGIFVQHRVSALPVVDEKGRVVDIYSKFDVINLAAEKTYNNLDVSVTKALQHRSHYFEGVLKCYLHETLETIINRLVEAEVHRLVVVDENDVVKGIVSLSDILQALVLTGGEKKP
T2 sequence (Q13131 whole entry partner): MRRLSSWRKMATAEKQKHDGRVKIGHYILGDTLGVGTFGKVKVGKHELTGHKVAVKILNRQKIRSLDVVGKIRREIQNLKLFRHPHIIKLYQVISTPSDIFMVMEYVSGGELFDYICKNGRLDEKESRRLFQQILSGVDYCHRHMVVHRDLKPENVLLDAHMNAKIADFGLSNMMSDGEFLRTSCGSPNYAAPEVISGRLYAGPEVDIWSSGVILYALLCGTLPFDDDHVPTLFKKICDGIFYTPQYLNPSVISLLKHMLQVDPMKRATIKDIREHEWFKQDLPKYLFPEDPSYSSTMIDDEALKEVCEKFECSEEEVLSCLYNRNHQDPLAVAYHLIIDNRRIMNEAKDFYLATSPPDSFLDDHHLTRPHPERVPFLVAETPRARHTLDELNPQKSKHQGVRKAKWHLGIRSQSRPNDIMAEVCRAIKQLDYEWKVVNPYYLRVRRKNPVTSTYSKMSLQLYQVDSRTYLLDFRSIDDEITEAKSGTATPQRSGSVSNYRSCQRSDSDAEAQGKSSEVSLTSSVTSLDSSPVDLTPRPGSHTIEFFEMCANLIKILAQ
T2 sequence (Q9Y478 2-270 partner limits assumed): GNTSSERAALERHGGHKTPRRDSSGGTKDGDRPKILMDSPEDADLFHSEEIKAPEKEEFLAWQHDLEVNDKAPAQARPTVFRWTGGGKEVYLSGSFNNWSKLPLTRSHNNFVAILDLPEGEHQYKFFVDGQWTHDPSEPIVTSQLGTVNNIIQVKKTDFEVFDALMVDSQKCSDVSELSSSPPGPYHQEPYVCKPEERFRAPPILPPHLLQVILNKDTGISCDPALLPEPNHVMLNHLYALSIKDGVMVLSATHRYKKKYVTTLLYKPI
For test [14], the target named is T2, AMP-activated protein kinase (AMPK) alpha-1/beta-1/gamma-1 (Homo sapiens). The settings on record: at 10 µM.
The target of test [15] is T3, AMP-activated protein kinase, AMPK (Homo sapiens) (UniProt P54646+O43741+P54619+Q9UGJ0+Q9Y478+Q13131+Q9UGI9). The following applies: at 1 µM.
Test [16] concerns the target T3, AMP-activated protein kinase, AMPK (Homo sapiens). The following applies: at 10 µM.
The target in test [17] is T4, NUAK family SNF1-like kinase 1 (Homo sapiens) (UniProt O60285).
T4 sequence (whole entry): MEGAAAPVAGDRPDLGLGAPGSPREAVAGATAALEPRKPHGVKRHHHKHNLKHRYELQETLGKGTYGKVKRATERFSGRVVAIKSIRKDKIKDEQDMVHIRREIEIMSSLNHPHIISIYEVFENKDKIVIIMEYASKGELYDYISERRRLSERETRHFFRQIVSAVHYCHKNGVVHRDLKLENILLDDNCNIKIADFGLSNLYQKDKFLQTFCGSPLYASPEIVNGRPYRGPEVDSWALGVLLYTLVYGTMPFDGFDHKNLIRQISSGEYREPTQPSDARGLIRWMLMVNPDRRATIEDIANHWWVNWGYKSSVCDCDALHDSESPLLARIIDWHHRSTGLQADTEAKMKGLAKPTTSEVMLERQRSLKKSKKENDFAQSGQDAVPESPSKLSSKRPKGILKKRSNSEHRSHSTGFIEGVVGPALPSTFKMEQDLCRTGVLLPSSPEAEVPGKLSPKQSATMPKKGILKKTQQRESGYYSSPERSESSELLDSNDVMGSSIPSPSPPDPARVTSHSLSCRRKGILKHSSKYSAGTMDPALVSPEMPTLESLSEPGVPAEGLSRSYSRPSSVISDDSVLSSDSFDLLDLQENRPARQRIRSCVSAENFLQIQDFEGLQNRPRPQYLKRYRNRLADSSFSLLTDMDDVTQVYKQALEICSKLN
The settings on record: at 1 µM.

In test [18] the target is T4, NUAK family SNF1-like kinase 1 (Homo sapiens). The settings on record: at 10 µM.
The target in test [19] is T5, Mitogen-activated protein kinase kinase kinase 5 (Homo sapiens) (UniProt Q99683).
T5 sequence (whole entry): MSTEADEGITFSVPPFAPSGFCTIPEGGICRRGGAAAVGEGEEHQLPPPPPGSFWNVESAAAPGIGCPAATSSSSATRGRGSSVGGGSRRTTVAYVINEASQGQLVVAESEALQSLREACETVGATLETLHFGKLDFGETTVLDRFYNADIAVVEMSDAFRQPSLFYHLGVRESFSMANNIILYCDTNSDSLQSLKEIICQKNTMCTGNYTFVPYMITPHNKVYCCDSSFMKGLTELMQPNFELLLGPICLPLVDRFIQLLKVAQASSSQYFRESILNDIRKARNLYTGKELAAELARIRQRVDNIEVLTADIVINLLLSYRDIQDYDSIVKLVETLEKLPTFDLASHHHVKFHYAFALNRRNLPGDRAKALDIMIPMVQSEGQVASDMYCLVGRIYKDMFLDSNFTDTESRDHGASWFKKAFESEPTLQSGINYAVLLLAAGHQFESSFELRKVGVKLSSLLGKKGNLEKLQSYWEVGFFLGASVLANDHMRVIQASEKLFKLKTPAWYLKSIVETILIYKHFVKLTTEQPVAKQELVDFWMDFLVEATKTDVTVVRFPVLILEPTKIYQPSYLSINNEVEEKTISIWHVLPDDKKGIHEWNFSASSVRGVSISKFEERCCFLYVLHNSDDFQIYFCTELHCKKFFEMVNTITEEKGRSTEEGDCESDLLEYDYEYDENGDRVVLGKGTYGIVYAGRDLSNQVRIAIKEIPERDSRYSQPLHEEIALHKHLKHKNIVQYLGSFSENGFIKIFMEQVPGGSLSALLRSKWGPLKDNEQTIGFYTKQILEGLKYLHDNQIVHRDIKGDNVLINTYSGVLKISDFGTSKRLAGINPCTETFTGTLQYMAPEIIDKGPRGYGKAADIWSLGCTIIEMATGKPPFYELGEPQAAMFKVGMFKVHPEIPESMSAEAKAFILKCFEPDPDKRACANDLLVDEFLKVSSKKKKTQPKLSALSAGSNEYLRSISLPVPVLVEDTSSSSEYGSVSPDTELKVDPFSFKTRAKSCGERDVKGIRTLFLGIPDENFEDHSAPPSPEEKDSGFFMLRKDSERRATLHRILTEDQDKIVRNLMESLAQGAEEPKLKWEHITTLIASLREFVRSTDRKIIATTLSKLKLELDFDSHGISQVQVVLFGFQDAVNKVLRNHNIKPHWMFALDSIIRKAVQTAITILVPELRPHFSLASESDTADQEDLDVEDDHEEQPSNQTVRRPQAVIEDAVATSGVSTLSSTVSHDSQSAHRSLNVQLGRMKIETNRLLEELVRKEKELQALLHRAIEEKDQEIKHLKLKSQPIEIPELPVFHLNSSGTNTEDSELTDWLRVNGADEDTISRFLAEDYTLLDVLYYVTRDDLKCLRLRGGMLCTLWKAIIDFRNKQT
The settings on record: at 1 µM.

Test [20] concerns the target ALK tyrosine kinase receptor (Homo sapiens) (UniProt Q9UM73). The following applies: at 10 µM.

Chain of PAS domain-containing serine/threonine-protein kinase (Homo sapiens) (Q96RG2 whole entry, the tested form may be a part): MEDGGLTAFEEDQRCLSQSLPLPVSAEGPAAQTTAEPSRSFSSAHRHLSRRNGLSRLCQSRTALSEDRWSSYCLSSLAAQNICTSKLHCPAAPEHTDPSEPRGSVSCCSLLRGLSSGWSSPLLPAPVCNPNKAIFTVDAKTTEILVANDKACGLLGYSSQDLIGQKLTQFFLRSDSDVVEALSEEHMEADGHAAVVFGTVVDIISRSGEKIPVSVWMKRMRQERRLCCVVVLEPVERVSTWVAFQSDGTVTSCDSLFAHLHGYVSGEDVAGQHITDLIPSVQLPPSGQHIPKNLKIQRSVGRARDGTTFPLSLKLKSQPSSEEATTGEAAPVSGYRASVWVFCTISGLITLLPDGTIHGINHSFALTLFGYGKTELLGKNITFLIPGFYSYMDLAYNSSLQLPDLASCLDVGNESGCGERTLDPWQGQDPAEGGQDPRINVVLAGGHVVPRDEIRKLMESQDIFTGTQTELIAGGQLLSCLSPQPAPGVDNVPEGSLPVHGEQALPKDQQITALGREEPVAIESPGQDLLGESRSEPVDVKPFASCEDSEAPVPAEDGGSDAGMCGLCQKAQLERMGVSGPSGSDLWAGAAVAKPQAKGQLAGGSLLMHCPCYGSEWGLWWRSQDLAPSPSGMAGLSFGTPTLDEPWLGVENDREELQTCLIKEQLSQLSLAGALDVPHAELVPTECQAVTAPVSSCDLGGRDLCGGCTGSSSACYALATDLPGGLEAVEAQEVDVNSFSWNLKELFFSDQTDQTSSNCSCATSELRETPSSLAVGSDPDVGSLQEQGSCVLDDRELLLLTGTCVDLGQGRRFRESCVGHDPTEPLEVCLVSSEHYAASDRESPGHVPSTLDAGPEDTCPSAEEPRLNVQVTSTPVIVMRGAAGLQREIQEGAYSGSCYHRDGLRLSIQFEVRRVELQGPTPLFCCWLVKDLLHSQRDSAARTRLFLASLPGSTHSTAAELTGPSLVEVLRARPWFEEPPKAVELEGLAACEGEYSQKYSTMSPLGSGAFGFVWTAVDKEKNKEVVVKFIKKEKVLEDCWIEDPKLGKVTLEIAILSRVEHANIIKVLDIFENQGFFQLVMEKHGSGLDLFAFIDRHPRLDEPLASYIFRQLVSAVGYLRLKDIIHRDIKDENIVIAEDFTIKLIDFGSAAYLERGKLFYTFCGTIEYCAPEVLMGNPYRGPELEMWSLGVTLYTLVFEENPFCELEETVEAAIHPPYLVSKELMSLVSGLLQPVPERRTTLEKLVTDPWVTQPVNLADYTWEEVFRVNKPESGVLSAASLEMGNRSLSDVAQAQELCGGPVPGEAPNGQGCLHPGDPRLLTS
Chain of Serine/threonine-protein kinase PAK 4 (Homo sapiens) (O96013 whole entry, looked up): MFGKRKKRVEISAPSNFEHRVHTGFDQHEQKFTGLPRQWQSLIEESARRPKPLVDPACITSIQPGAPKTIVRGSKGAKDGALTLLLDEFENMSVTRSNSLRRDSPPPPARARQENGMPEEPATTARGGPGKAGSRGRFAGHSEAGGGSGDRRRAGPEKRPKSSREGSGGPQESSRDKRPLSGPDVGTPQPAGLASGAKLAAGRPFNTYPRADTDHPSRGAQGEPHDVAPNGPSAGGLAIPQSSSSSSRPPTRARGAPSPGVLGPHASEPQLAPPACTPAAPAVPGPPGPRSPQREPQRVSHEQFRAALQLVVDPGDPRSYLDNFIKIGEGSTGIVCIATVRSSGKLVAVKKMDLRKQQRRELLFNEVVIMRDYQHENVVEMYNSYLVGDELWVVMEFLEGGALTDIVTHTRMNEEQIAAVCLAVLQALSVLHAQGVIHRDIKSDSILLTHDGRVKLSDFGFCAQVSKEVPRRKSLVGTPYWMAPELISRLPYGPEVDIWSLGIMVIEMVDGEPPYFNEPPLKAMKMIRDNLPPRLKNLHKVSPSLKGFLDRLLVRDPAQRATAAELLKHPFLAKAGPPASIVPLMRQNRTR

In the case of `Cc1cncc2cccc(S(=O)(=O)N3CCCN(C(=O)CN)C[C@H]3C)c12`, the residual activity came to 90% in test [1]; 85% in test [2]; 86% in test [3]; 95% in test [4]; 88% in test [5]; 86% in test [6]. Further, the residual activity was found to be 64% in [7]; 69% in test [8]; 21% in test [9]; 76% in test [10]; 137% in test [11]; 86% in [12]. Also, the residual activity in [13] amounted to 98%; in test [14], 66%; in test [15], 97%; in test [16], 45%; in [17] it was 95%; in test [18] it was 71%. Moreover, the residual activity in test [19] amounted to 98%.

`N#CC(C#N)=C(N)/C(C#N)=C/c1ccc(O)cc1`: the residual activity in [1] is 98%; in test [2], 91%; in test [5], 100%; in [6], 87%; in test [7], 65%; in test [8] it was 84%. Besides, the residual activity in test [9] turned out to be 70%; in test [10], 88%; in test [13], 92%; in test [14], 79%; in test [15] it was 100%; in test [18] it was 96%. Further, the residual activity in test [19] is 81%.

For the molecule `CO[C@H]1[C@@H](OC)C[C@H](C)[C@@H](OC)C2=CC(=O)C=C(NC(=O)/C(C)=C/C=C/[C@H](OC)[C@@H](OC(N)=O)/C(C)=C/[C@@H]1C)C2=O`, the residual activity in test [1] worked out at 106%; in test [2], 92%; in test [3], 92%; in test [4], 64%; in test [5], 99%; in test [6], 84%. The residual activity in test [7] is 59%; in test [8], 92%; in test [9] it was 72%; in test [10] it was 71%; in test [20] it was 50%; in test [11] it was 112%. The residual activity was 112% in test [12]; 94% in test [13]; 78% in test [14]; 92% in test [15]; 78% in test [16]; 93% in [17]. Also, the residual activity in test [18] stood at 94%; in test [19], 88%.

Turning to `O=C1Nc2ccccc2/C1=C1/Nc2ccccc2/C1=N\OCCC(O)CO` (configuration not stated), the residual activity in [1] came out at 44%; in test [2] it was 12%; in test [3] it was 61%; in [4] it was 30%; in test [5], 81%; in test [6], 27%. The residual activity was found to be 116% in [7]; 14% in [8]; 1% in [9]; 24% in test [10]; 2% in test [20]; 4% in test [13]. In addition, the residual activity in [14] is 4%; in test [15], 3%; in [16], 4%; in [17] it was 2%; in [18], 5%; in test [19] it was 68%.

Take `C[C@@H](N)[C@H]1CC[C@H](C(=O)Nc2ccncc2)CC1`: the residual activity in [1] was 92%; in test [2] it was 77%; in [3], 104%; in [4] it was 106%; in test [5], 117%; in test [6], 109%. In addition, the residual activity in test [7] worked out at 85%; in test [8] it was 97%; in test [9], 95%; in [10], 116%; in test [20] it was 126%; in [11], 82%. The residual activity amounted to 63% in test [12]; 98% in test [13]; 93% in test [14]; 104% in [15]; 83% in [16]; 101% in [17]. Also, the residual activity turned out to be 91% in test [18] and 101% in test [19].

As to `Cc1cccc(-c2[nH]c(C(C)(C)C)nc2-c2ccc3c(c2)OCO3)n1`, the residual activity in test [1] was 97%; in [2], 88%; in [3] it was 87%; in [4] it was 102%; in test [8], 90%; in test [9] it was 67%. Besides, the residual activity in test [10] was 82%; in test [20] it was 102%; in [11], 1%; in test [12], -6%; in test [13] it was 102%; in test [14], 83%. In addition, the residual activity in [15] was 106%; in test [16], 78%; in [17] it was 102%; in test [18], 88%; in [19], 83%.

Take `CCN(CC)C(=O)c1ccc(Nc2nc(OCC3CCCCC3)c3nc[nH]c3n2)cc1`: the residual activity in test [1] was 18%; in [2], 2%; in test [3], 43%; in test [4], 3%; in test [5], 58%; in test [6] it was 23%. Further, the residual activity stood at 5% in [8]; 1% in test [9]; 65% in [10]; 6% in test [20]; 35% in [13]; 6% in test [14]. In addition, the residual activity was 22% in test [15]; 5% in [16]; 2% in test [17]; 4% in test [18]; 80% in test [19].

In the case of `c1ccc2c(-c3ccncc3)c[nH]c2c1`, the residual activity is 93% in test [1]; 80% in test [2]; 97% in test [3]; 103% in test [4]; 106% in [5]; 103% in test [6]. The residual activity in [7] amounted to 20%; in test [8] it was 80%; in test [9], 49%; in test [10], 76%; in test [20], 105%; in test [12], 110%. The residual activity in [13] amounted to 93%; in [14], 82%; in test [16], 85%; in test [17], 97%; in [18] it was 84%; in [19], 93%.
